Results reported in article PMC7862700, “An all-to-all approach to the identification of sequence-specific readers for epigenetic DNA modifications on cytosine”.

Columns and labels:
Assay in all cases: DAPPL (digital affinity profiling via proximity ligation, sequencing); 10 mM Tris-HCl pH 7.5, 50 mM NaCl, 1 mM DTT, 4% glycerol, room temperature, 30 min; GST-TFs on glutathione beads, 16-mer random dsDNA library, 0.1% formaldehyde crosslink after washing; high values mean tight binding
Details in all cases: protein: recombinant; tags: N-terminal GST; dsDNA, one strand shown
FLI1 = target: T1, FLI1 (Homo sapiens, UniProt Q01543 1-452)
T1 sequence: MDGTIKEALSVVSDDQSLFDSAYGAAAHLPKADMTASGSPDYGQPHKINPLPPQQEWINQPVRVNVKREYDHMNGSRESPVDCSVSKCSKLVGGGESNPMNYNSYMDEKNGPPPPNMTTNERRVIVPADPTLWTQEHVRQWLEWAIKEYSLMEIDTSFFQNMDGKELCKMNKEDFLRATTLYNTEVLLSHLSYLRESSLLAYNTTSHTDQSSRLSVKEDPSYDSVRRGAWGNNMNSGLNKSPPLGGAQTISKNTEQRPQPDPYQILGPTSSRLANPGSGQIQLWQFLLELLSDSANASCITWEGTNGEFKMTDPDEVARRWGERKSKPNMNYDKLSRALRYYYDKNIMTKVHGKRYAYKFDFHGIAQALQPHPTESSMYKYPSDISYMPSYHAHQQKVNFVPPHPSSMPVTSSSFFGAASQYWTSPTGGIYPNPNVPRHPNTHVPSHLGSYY
Method in brief: (§1)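 Binding signal is given per hexamer as its read frequency for a factor divided by its frequency in the tag-only sample. GST-fused human transcription factors were expressed in yeast, captured on glutathione beads, barcoded with DNA and pooled with that sample, then incubated with 200 nmole of a 16-mer random double-stranded DNA library in Tris/NaCl/DTT/glycerol buffer for 30 min at room temperature. The pools were then washed, crosslinked, proximity-ligated, amplified by PCR and sequenced on an Illumina NextSeq500.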

ELK1 = target: T2, ELK1 (Homo sapiens, UniProt P19419 1-428)
T2 sequence: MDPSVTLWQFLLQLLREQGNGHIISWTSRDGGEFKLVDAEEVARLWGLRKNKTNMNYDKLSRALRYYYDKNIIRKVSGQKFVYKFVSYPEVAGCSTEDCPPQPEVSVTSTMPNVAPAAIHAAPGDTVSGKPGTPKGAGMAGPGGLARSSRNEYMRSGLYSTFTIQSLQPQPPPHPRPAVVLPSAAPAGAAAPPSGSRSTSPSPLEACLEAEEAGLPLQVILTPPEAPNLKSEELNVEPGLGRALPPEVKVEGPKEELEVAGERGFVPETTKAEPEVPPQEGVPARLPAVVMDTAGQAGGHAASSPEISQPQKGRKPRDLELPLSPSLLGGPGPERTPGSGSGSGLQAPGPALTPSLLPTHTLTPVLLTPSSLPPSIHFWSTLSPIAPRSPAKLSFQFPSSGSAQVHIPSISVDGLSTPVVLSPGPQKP
Method in brief: as §1

GABPA = target: T3, GABPA (Homo sapiens, UniProt Q06546 1-454)
T3 sequence: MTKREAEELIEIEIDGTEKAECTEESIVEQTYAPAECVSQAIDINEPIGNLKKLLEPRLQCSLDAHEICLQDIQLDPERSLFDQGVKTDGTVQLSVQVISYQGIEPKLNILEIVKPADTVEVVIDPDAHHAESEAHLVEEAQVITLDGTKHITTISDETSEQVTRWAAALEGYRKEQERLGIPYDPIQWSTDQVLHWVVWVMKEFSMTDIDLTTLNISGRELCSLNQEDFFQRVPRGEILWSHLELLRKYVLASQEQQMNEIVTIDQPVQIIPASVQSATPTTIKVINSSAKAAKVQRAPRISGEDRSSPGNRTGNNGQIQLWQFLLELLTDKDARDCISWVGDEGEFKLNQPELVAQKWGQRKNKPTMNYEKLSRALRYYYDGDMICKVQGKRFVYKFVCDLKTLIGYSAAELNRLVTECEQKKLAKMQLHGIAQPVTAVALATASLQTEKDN
Method in brief: as §1

ERG = target: T4, ERG (Homo sapiens, UniProt P11308 1-479)
T4 sequence: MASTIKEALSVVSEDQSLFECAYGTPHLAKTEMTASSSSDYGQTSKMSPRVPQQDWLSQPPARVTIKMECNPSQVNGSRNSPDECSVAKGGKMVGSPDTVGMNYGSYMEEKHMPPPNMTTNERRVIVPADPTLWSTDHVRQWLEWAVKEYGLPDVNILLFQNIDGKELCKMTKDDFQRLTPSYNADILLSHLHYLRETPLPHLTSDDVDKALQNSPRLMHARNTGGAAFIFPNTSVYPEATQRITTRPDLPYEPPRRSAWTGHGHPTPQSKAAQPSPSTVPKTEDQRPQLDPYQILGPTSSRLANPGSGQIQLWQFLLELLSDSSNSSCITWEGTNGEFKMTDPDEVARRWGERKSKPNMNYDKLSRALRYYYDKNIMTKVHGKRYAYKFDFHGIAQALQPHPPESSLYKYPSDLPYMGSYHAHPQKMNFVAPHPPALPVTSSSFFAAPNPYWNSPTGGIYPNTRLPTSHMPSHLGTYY
Method in brief: as §1

ELF1 = ELF1 (Homo sapiens, UniProt P32519 1-619)
Chain of ELF1 (P32519 whole entry): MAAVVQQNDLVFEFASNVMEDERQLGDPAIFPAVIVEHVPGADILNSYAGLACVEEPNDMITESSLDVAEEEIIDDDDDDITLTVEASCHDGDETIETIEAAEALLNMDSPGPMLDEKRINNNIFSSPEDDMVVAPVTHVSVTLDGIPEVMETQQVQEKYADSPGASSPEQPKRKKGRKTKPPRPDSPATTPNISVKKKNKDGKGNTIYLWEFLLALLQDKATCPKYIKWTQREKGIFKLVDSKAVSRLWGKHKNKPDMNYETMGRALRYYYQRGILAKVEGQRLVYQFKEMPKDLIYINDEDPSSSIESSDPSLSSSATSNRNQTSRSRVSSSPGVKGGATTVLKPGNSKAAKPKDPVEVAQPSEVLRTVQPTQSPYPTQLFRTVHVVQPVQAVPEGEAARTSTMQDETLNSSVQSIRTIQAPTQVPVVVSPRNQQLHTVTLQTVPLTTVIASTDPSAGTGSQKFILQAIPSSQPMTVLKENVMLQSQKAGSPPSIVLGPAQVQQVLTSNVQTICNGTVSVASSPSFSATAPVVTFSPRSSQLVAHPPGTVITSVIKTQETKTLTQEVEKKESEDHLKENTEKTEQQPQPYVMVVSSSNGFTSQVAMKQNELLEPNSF
Method in brief: as §1

EHF = target: T5, EHF (Homo sapiens, UniProt Q9NZC4 1-300)
T5 sequence: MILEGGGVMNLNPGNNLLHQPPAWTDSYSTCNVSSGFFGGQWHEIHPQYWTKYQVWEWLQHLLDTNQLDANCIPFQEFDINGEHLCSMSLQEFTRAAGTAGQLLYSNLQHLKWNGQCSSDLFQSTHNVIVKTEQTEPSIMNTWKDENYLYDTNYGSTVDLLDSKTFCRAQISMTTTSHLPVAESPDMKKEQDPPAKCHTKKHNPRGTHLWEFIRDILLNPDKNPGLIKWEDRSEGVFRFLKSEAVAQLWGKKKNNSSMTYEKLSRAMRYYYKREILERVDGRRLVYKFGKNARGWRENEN
Method in brief: as §1

SPIB = SPIB (Homo sapiens, UniProt Q01892 1-262)
Chain of SPIB (Q01892 whole entry): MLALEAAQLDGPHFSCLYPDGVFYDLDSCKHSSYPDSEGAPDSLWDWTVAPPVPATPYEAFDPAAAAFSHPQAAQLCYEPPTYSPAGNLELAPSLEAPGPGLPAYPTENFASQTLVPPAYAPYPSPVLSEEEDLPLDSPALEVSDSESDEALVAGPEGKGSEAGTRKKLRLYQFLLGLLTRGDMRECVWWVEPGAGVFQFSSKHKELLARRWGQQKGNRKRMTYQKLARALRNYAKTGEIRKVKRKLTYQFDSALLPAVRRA
Method in brief: as §1

FEV = target: T6, FEV (Homo sapiens, UniProt Q99581 1-238)
T6 sequence: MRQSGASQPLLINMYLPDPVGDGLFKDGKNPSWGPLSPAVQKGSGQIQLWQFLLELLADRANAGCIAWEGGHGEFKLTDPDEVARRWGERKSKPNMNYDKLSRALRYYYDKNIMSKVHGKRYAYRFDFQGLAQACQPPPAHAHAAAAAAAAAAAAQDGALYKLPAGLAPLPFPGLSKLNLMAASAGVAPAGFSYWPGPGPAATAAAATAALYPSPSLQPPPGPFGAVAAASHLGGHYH
Method in brief: as §1

ETV5 = ETV5 (Homo sapiens, UniProt P41161 1-510)
Chain of ETV5 (P41161 whole entry): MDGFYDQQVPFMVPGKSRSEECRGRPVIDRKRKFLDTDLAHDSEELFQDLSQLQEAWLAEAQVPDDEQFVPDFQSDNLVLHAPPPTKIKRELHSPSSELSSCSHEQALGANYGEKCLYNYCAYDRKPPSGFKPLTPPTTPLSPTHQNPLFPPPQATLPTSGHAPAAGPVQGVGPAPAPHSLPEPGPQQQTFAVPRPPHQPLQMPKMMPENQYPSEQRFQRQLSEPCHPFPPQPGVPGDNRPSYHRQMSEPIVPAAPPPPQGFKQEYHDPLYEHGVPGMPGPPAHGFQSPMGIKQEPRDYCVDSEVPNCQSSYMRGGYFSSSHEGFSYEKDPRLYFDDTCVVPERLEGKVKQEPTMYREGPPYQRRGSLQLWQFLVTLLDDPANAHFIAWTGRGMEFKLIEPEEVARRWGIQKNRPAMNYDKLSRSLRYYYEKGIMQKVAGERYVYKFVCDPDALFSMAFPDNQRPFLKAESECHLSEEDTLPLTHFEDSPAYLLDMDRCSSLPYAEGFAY
Method in brief: as §1

SPIC = target: T7, SPIC (Homo sapiens, UniProt Q8N5J4 1-248)
T7 sequence: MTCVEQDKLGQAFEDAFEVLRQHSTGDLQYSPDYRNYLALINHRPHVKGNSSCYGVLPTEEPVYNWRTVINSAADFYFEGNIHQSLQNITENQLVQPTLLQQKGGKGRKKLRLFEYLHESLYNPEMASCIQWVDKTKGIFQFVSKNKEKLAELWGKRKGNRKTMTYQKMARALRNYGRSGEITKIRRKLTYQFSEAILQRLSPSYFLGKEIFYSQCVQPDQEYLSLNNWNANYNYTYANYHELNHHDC
Method in brief: as §1

ELF4 = ELF4 (Homo sapiens, UniProt Q99607 1-663)
Chain of ELF4 (Q99607 whole entry): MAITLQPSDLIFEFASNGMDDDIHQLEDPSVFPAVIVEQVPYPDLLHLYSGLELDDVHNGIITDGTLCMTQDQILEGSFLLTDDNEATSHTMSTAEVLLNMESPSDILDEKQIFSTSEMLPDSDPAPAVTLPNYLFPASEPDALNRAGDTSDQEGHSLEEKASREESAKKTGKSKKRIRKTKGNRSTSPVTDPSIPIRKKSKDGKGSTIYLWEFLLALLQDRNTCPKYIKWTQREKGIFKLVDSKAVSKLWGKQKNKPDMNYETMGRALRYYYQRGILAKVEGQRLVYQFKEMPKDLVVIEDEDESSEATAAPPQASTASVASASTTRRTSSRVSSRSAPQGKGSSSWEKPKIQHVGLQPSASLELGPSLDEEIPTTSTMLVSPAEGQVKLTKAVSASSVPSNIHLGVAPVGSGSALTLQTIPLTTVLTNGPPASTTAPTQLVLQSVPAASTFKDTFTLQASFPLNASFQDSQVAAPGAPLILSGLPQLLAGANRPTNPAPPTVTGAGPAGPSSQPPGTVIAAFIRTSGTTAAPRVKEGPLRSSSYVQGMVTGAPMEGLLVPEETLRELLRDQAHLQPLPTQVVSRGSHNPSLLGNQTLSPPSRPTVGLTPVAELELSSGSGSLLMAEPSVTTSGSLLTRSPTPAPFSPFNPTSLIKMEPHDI
Method in brief: as §1

ERF = target: T8, ERF (Homo sapiens, UniProt P50548 1-548)
T8 sequence: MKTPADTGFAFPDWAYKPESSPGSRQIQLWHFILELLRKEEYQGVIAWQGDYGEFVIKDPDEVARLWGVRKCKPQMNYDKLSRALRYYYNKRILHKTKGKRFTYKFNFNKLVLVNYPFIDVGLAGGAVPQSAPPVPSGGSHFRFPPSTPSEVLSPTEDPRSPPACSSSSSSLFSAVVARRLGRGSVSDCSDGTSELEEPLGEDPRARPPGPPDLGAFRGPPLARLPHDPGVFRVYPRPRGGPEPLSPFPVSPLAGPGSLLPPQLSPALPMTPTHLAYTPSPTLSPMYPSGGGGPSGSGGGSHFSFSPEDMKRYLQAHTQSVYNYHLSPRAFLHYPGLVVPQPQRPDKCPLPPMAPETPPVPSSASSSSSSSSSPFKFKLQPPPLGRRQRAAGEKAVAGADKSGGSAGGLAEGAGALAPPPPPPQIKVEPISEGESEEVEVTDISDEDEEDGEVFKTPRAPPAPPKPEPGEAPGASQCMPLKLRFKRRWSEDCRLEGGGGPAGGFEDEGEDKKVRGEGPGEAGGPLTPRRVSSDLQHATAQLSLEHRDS
Method in brief: as §1

ETS2 = target: T9, ETS2 (Homo sapiens, UniProt P15036 1-469)
T9 sequence: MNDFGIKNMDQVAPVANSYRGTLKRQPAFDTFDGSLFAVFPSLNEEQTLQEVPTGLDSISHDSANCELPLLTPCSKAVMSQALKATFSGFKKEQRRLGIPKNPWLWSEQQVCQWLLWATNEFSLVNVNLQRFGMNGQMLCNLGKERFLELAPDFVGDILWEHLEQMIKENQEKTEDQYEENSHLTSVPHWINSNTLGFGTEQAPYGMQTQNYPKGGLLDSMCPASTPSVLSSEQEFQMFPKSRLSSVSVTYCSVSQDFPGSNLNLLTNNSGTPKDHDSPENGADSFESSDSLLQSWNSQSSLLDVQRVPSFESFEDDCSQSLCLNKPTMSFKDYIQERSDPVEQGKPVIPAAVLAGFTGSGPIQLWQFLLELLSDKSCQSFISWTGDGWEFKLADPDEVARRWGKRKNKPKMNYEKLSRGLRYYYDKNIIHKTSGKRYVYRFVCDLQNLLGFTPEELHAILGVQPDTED
Method in brief: as §1

ELF5 = target: T10, ELF5 (Homo sapiens, UniProt Q9UKW6-2 1-255)
T10 sequence: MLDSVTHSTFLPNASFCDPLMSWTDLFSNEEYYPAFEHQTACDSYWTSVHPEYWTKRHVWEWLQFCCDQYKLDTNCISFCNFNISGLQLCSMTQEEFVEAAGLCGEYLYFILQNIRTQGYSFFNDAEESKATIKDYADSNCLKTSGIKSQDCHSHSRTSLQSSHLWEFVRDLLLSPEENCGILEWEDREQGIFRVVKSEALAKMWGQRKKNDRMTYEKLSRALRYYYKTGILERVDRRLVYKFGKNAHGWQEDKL
Method in brief: as §1

ETV3 = target: T11, ETV3 (Homo sapiens, UniProt P41162-2 1-143)
T11 sequence: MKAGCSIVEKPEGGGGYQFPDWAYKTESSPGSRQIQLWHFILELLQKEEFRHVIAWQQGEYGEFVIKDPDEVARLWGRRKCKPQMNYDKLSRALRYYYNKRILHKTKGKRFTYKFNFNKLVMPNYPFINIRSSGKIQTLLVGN
Method in brief: as §1

ETV6 = ETV6 (Homo sapiens, UniProt P41212 1-452)
Chain of ETV6 (P41212 whole entry): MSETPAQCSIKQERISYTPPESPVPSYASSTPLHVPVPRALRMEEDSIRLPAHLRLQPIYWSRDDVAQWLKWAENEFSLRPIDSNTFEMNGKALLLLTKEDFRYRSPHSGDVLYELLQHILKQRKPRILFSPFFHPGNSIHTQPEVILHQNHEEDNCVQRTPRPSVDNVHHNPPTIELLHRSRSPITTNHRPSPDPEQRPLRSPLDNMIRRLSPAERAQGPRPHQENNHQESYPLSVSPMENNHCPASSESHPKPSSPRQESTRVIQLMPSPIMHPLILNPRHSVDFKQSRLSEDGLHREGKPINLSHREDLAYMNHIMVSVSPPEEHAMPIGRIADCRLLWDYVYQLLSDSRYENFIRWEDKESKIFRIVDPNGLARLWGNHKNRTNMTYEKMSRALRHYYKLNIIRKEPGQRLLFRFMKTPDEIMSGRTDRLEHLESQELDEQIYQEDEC
Method in brief: as §1

AGCAAC
binding signal (FLI1): 1 fold enrichment (6-mer frequency, TF over GST control)
binding signal (ELK1): 1.03 fold enrichment (6-mer frequency, TF over GST control)
binding signal (GABPA): 1.06 fold enrichment (6-mer frequency, TF over GST control)
binding signal (ERG): 1.06 fold enrichment (6-mer frequency, TF over GST control)
binding signal (ELF1): 1.08 fold enrichment (6-mer frequency, TF over GST control)
binding signal (EHF): 1.15 fold enrichment (6-mer frequency, TF over GST control)
binding signal (SPIB): 1.08 fold enrichment (6-mer frequency, TF over GST control)
binding signal (FEV): 1.08 fold enrichment (6-mer frequency, TF over GST control)
binding signal (ETV5): 1.06 fold enrichment (6-mer frequency, TF over GST control)
binding signal (SPIC): 1.11 fold enrichment (6-mer frequency, TF over GST control)
binding signal (ELF4): 1.1 fold enrichment (6-mer frequency, TF over GST control)
binding signal (ERF): 1.11 fold enrichment (6-mer frequency, TF over GST control)
binding signal (ETS2): 1.11 fold enrichment (6-mer frequency, TF over GST control)
binding signal (ELF5): 1.07 fold enrichment (6-mer frequency, TF over GST control)
binding signal (ETV3): 1.04 fold enrichment (6-mer frequency, TF over GST control)
binding signal (ETV6): 1.06 fold enrichment (6-mer frequency, TF over GST control)
